Structures are written as SMILES. Screen size: about 320,000 compounds; about 1,400 (0.44%) were called active. The sample holds actives, similar compounds and a random draw of the others, so the mix is not that of the screen.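 How the source made its calls: active means percent inhibition above a per-plate cutoff, the plate mean of test compounds plus 3 SD (cut at about 30% in these data); inactive means the rest.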

Female germline-specific tumor suppressor gld-1 (Caenorhabditis elegans), sequence (Q17339 whole entry, looked up): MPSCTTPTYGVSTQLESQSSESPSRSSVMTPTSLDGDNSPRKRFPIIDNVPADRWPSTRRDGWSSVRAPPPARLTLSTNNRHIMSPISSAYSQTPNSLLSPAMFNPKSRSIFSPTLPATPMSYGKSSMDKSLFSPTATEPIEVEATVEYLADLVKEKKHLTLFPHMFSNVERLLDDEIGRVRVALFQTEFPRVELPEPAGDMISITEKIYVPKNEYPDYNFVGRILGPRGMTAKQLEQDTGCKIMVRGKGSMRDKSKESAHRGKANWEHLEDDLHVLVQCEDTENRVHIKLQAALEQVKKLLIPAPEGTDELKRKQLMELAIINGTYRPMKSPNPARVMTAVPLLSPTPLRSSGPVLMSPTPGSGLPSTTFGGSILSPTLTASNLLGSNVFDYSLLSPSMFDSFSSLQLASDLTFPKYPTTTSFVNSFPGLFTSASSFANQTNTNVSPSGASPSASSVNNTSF

The assay has as its target Female germline-specific tumor suppressor gld-1 (Caenorhabditis elegans) (UniProt Q17339). The assay can be described thus: GLD-1/TGE RNA complex disruptors, primary screen, biochemical, fluorescence polarization (AID 2280).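 Further: 0% = DMSO wells with GLD-1 and probe and 100% = wells lacking GLD-1.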 To be noted: purified GLD-1 + fluorescein TGE RNA, at 5.96 µM, stronger effect = higher value. Background: Polarisation of emitted light reports the rotation of a fluorescent probe.
As to `CCCCNc1c(-c2cccc(Sc3ccc(OC)cc3)c2)nc2ccccn12`, the inhibition was 2.4% (inactive).
As for `Cc1ccc(OCCNC(=O)CNC(=O)c2ccc(C)c(C)c2)cc1`, the inhibition was -0.98% (inactive).
On to `Oc1ccc(-c2onc3ccc(Cl)cc23)cc1`, for which the inhibition was 8.29% (inactive).
Regarding `Cc1cc(NC(=O)CSc2nc3c(cc2C#N)CCCCC3)no1`, the inhibition was 6.13% (inactive).
As to `Cc1ccccc1Nc1nc(N)nc(CN2CCN(c3ccccn3)CC2)n1`, the inhibition was 2.81% (inactive).
Regarding `Cc1cc(C)c(S(=O)(=O)c2cc(F)ccc2C)c(=O)[nH]1`, the inhibition was -0.88% (inactive).
With `COc1ccc2c(CC(=O)N3CCc4cc(OC)c(OC)cc4C3)coc2c1` the figure was 5.21% (inactive); with `COCCNC(=O)Nc1ccc2nc(-c3ccco3)c(-c3ccco3)nc2c1`, 69.3% (active); with `CSc1ccccc1NC(=O)C(C)N1C(=O)c2ccccc2S1(=O)=O` (centres undefined), -0.85% (inactive).
As for `CN1c2ccc(C=O)c3c(C=O)ccc(c23)N(C)C1(C)C`, the inhibition was 134% (active).
For the compound `O=C(NCCN1CCOCC1)[C@H](Cc1ccccc1)N1C(=O)c2ccccc2C1=O`, the inhibition was 5.89% (inactive).
As for `CC(C)N(C)C(=O)CCc1nnc(CCc2c[nH]c3ccccc23)o1`, the inhibition was 7.03% (inactive).
With `Cc1ccc(NC(=O)C(C)c2cccc(C(=O)c3ccccc3)c2)cc1` (centres undefined) the figure was 2.46% (inactive).
As for `CNC(=S)NNC(=O)c1oc2nc(-c3ccccc3)cc(-c3ccco3)c2c1N`, the inhibition is 38.9% (active).
On to `COC(=O)CCCC1=CC2=CC(=O)C(C)(OC(=O)c3cccs3)C(=O)C2=CN1c1cccc(C#N)c1` (centres undefined), for which the inhibition is 38.1% (active).
On to `O=C(COC(=O)Cn1cnc2ccccc21)Nc1cccc2c1C(=O)c1ccccc1C2=O`, for which the inhibition is 78.6% (active).
Consider `O=C1c2cccc(OCC(=O)N3N=C(c4cccs4)CC3c3ccc(F)cc3)c2CCN1Cc1ccccc1` (centres undefined), for which the inhibition is -0.98% (inactive).
As for `CCCOc1ccc(N2C(=O)CC(N(CCc3ccc(S(N)(=O)=O)cc3)C(C)=O)C2=O)cc1` (centres undefined), the inhibition is -1.23% (inactive).
With `O=C(Nc1ccc(Cl)cc1)N1CCc2[nH]c3ccccc3c2C1` the figure was 7.58% (inactive).
For the compound `CCC(C)[C@@H](C(=O)N1CCNCC1)n1cc(CCCCN)nn1` (some centres undefined), the inhibition is 3.86% (inactive).
As for `O=C(COC(=O)c1ccncc1)Nc1ccc2c(c1)OCO2`, the inhibition is -0.85% (inactive).
Regarding `CCOC(=O)c1nc(Nc2ccc(C(=O)OC)cc2)c2ccccc2n1`, the inhibition is -1.24% (inactive).
On to `COc1ccc(C2C=C(c3ccc(Br)cc3)Nc3nc(NS(C)(=O)=O)nn32)cc1` (centres undefined), for which the inhibition was 155% (active).
For the compound `O=C(OCCOCn1cc(Br)c(=O)[nH]c1=O)c1ccccc1`, the inhibition is 5.67% (inactive).
For the compound `COC(=O)c1ccc(SCc2ccccc2)nc1`, the inhibition is -5.64% (inactive).
The value for `CCOC(=O)c1cc(C#N)c(N2CCCCC2)nc1-c1ccccc1` was -3.77% (inactive); that for `CCOC(=O)c1cccc(NC(=O)CN2C(=O)C3CC=CCC3C2=O)c1` (centres undefined) was 4.12% (inactive).
As for `Cc1ccc(CNC(=O)c2ccc3c(c2)S(=O)(=O)c2ccccc2C3=O)cc1`, the inhibition was -2.48% (inactive).
Take `Cc1cc(C)n(-c2nc(O)cc(=O)[nH]2)n1`: the inhibition is 4.97% (inactive).
As to `N#CCc1ccc(NC(=O)c2ccccc2C(=O)Nc2ccc(CC#N)cc2)cc1`, the inhibition was -0.7% (inactive).
With `O=C(COC(=O)c1ccccc1C(=O)N1CCN(c2ccccc2)CC1)NCc1ccccc1` the figure was 55.9% (active); with `Cc1ccc(C2(C)NC(=O)N(CC(=O)N3CC(=O)Nc4ccccc43)C2=O)cc1` (centres undefined), -0.04% (inactive).
As for `Cc1cc2ccccc2n1CCNC(=O)COc1ccc2ccccc2c1`, the inhibition is 7.21% (inactive).
As to `CN(c1ccccc1)S(=O)(=O)c1ccc2[nH]c(=O)[nH]c2c1`, the inhibition was -0.63% (inactive).
With `Cc1ccccc1Nc1nc(N)nc(CSc2nnc3ccccn23)n1` the figure was 35.3% (active); with `COc1ccc(C(C(=O)NC(C)(C)C)N(Cc2ccc(F)cc2)C(=O)CCC(=O)Nc2cc(C)on2)cc1` (centres undefined), 3.47% (inactive); with `Cc1ccc(NC(=S)NC(=O)c2ccc(-c3ccccc3)cc2)cc1`, -3.26% (inactive).
Regarding `CC(C)OC(=O)C(C#N)c1nc2ccccc2nc1N1CCN(Cc2ccccc2)CC1` (centres undefined), the inhibition is 6.85% (inactive).
For `CCOC(=O)C1CCN(C(=O)CC2C(=O)N(Cc3ccccc3)C(C)c3nc4ccccc4n32)CC1` (centres undefined), the inhibition was 3.57% (inactive).
With `COCCn1c(SCC(=O)N2CCCCCC2)nc2c(c1=O)SCC2` the figure was -2.72% (inactive); with `O=C(Nc1cccc(F)c1)[C@@H]1CCCN1`, 4.36% (inactive); with `Cc1nn(C(=O)c2ccoc2C)c(N)c1-c1ccccc1`, 126% (active).
`COc1ccc(NC(=O)C(C)SCc2ccccc2)cc1` (centres undefined): the inhibition was 4.3% (inactive).
For `CC(=O)N1CCN(S(=O)(=O)c2cccc(C(=O)NC3CCC(C)CC3)c2)CC1` (centres undefined), the inhibition is 1.54% (inactive).
Take `C=CCSc1nnc2c(n1)-c1cccc3cccc-2c13`: the inhibition is -2.48% (inactive).
Consider `CC(Sc1nnc(-c2cccs2)n1C1CC1)C(=O)NCC1CCCO1` (centres undefined), for which the inhibition is -1.09% (inactive).
For the compound `CC(C)n1cnc2c(NCc3ccccc3)cc(OCC3CCN(C)CC3)cc21`, the inhibition was -21.3% (inactive).
Consider `COc1ccc(-c2onc3ccc(C(C)=O)cc23)cc1`, for which the inhibition was 169% (active).
As for `N#C/C(=C/c1cccc([N+](=O)[O-])c1)c1nnc2n1CCCCC2`, the inhibition was -1.89% (inactive).
Consider `COCCN(C(=O)c1ccccc1F)c1c(N)n(Cc2ccccc2)c(=O)[nH]c1=O`, for which the inhibition is 1.28% (inactive).
Regarding `CC1=CC2=NC(=O)/C(=C/c3coc4ccccc4c3=O)C(=N)N2O1`, the inhibition was 32.9% (active).
Regarding `Oc1ccc2ccccc2c1N=Nc1nccs1`, the inhibition is 33.5% (active).
Turning to `O=C1c2ccccc2C(=O)c2c1cccc2N1CCN(CCO)CC1`, the inhibition is 48.6% (active).
In the case of `Cc1ccc(S(=O)(=O)N2CCOCC2)cc1C(=O)OC1CCCCC1=O` (centres undefined), the inhibition was -3.51% (inactive).
Turning to `CCCCCCCCc1c(O)nc(-n2[nH]c(C)c(CCO)c2=O)[nH]c1=O`, the inhibition is 3.56% (inactive).
In the case of `COc1cc2c(cc1NC(=O)COC(=O)/C=C/c1ccccc1)oc1ccccc12`, the inhibition is 1.91% (inactive).
On to `CCOc1ccc(N2CC(C(=O)NCCN3C(=O)S/C(=C\c4cccnc4)C3=O)CC2=O)cc1` (centres undefined), for which the inhibition was -0.09% (inactive).
Regarding `CC(C)(C)C(=O)CSc1ccc(S(=O)(=O)N2CCCC2)cn1`, the inhibition was 4.63% (inactive).
With `O=C(O)c1cc(Cl)c(Cl)cc1C(=O)Nc1cccc2ncccc12`, the inhibition is 7.15% (inactive).
As to `O=C(CCN1CCc2ccccc2C(O)(c2ccccc2)C1)c1ccc2c(c1)OCCO2` (centres undefined), the inhibition is 8.71% (inactive).
The value for `CCN1CCN(c2ccc(S(=O)(=O)N3CCCCC3)cc2NC(=O)Cc2c(Cl)cccc2Cl)CC1` was -0.26% (inactive); that for `CC1(C)CC[C@]2(C(=O)O)CC[C@]3(C)C(=CCC4[C@@]5(C)CC[C@H](O)C(C)(C)C5[C@H](O)C[C@]43C)[C@@H]2C1` (some centres undefined) was 1.49% (inactive).
As for `O=C(COC(=O)[C@H](Cc1ccccc1)NC(=O)c1cccs1)Nc1cc(F)ccc1F`, the inhibition is 8.92% (inactive).
Regarding `COc1cc(/C=C2\Oc3ccc(C#Cc4ccc(O)cc4)cc3C2=O)cc(OC)c1`, the inhibition was -7.59% (inactive).
`CCCCCCn1c(CN2CCCC(C)C2)nc2c1c(=O)n(C)c(=O)n2C` (centres undefined): the inhibition is 9.13% (inactive).
In the case of `N#CCCN(C(=O)COC(=O)c1ccc2c(c1)OCCO2)c1ccccc1`, the inhibition is 0.3% (inactive).
Consider `Cn1nc(-c2ccccc2)c(CSc2cccc(Cl)c2)c1Cl`, for which the inhibition was 3.82% (inactive).
With `CC1CN(C(=O)CCC(=O)NCCCN2CCC(Cc3ccccc3)CC2)c2cc(Cl)ccc2O1` (centres undefined), the inhibition is 5.77% (inactive).
`Nc1cccc2c1C(=O)N(Cc1nnc(-c3ccccc3Br)o1)C2=O`: the inhibition is 37% (active).
The value for `O=C(Cn1cnc2ccccc21)Nc1ccccc1-c1ccccc1` was 1.53% (inactive); that for `COc1ccc(OCCCC(=O)Nc2cccc(S(=O)(=O)N3CCCCCC3)c2)cc1` was 6.95% (inactive); that for `CCN(C[C@H]1N[C@@](CC)(C(=O)OC)[C@H]2C(=O)N(Cc3ccccc3)C(=O)[C@@H]12)S(=O)(=O)c1ccc(C(F)(F)F)cc1` was 7.64% (inactive).
With `COc1ccccc1N1CC(C(=O)NCCN2C(=O)S/C(=C\c3cccnc3)C2=O)CC1=O` (centres undefined) the figure was 4.79% (inactive).
Consider `CCN(c1ccc2c(c1)OCO2)S(=O)(=O)c1cc(Br)cc2c1N(C(=O)C1CC1)CC2`, for which the inhibition was 2.82% (inactive).
The value for `COC(=O)c1cc(CNC(=O)CC(C)c2ccccc2)ccc1OC` (centres undefined) was 31.6% (active); that for `COC(=O)CSc1nc2ccccc2c(=O)n1Cc1ccccc1` was -3.39% (inactive).
`CCOC(=O)C(Cc1ccccc1)NC(=O)CCC(=O)c1ccc(OC)cc1` (centres undefined): the inhibition was 2.6% (inactive).
The value for `Brc1ccc(C2=CC(c3ccco3)n3ncnc3N2)cc1` (centres undefined) was 158% (active); that for `COc1ccc2[nH]c(=O)c(CN(Cc3cccnc3)S(=O)(=O)c3ccccc3F)cc2c1` was 8.84% (inactive).
In the case of `C=CCSc1nc2c(c(=O)[nH]c(=O)n2C)n1Cc1ccccc1`, the inhibition was -0.99% (inactive).
With `NNC(=O)c1oc2nc(-c3ccccc3)cc(-c3ccco3)c2c1N`, the inhibition is -23.7% (inactive).
With `O=C(O)c1ccc2c3c(cccc13)C(=O)N(OS(=O)(=O)c1ccccc1)C2=O`, the inhibition was 13.8% (inactive).
With `Cc1cnc(CN(C)C(=O)CC2C(=O)NCCN2Cc2cccc(F)c2F)[nH]1` (centres undefined), the inhibition is 9.56% (inactive).
For `CSc1c(SCc2ccccc2)cnn(Cc2ccccc2)c1=O`, the inhibition was 140% (active).
Regarding `C=CCN1C=C2C(=O)C(C)(OC(=O)CCc3ccccc3)C(=O)C=C2C=C1c1ccc(C#N)cc1` (centres undefined), the inhibition is 18.7% (inactive).
On to `CC1=C(C(=O)OCc2ccccc2)C(c2ccco2)n2ncnc2N1` (centres undefined), for which the inhibition is 0.86% (inactive).
On to `CN1C(=O)c2cccc3c(N)ccc(c23)C1=O`, for which the inhibition is 198% (active).
As for `CCOc1ccc(NC(=O)c2cccc3c2C(=O)N(CC2CCCO2)C3)cc1` (centres undefined), the inhibition was 2.1% (inactive).
Consider `CN(C)c1ccc(Nc2c3c4c(cccc4n(C)c2=O)C(=O)c2ccccc2-3)cc1`, for which the inhibition is 53.9% (active).

Broadly, the inhibition is the change of the read-out against control, counted positive when it falls.

For the origin of these results see PubChem BioAssay AID2280 (The Scripps Research Institute Molecular Screening Center, 2010).
